# Compound activity deposited in PubChem BioAssay by Broad Institute.
# miR-122 sensor: miR-122 inhibition in Huh7 cells; Huh7 miR-122 Renilla luciferase sensor, 48 h; neutral wells = 0, positive control = 100; activation (reporter increase), % at 12.5 µM; 0.3% of 340,000 active;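 active = mean replicate activation score at least 90 and every replicate individually at or above 90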;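 note: higher luciferase means less miR-122 activity so hits act as miR-122 inhibitors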
# AF4-AF9 inh: blocks AF4 peptide binding to human AF9; AlphaScreen, biotin-AF4 peptide binding to FLAG-AF9; inhibition, % at 10 µM; 0.47% of 350,000 active; AID 651704;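 active = every replicate reaching a set inhibition limit, whatever the replicate mean, cut at about 25% in these data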;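 note: 0% = plate neutral control median and 100% = total signal loss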
# RAD52 inh: RAD52 (human) annealing inhibition. recombinant RAD52 DNA annealing, FRET fluorescence. inhibition, % at 18.7 µM. 0.46% of 360,000 active;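 active = every replicate showing at least 50% inhibition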
# Target sequence (P43351 whole entry, looked up): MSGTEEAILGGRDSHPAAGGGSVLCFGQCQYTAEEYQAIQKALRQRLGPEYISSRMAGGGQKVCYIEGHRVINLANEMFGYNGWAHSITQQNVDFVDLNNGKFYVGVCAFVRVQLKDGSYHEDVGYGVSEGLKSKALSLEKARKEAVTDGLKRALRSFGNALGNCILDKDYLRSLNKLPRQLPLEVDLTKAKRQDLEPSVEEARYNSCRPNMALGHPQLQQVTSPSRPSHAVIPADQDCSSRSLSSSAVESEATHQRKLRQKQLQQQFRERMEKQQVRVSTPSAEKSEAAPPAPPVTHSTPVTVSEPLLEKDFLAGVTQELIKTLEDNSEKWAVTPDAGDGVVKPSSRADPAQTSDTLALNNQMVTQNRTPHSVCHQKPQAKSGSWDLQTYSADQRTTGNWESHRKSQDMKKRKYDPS
# CASP6 VEID inh: caspase-6 (human) enzyme inhibition | purified caspase-6, Z-VEID-R110 cleavage fluorescence | inhibition, % at 12.5 µM | 0.53% of 350,000 active | AID 686996;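 active = mean inhibition across replicates at least about 35%, with every replicate also reaching that limit, limit read from the data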;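 note: 0% = median of neutral control wells and 100% = no fluorescence left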
# NSD2 inh: blocks human histone methyltransferase NSD2 | 0.54% of 310,000 active | NSD2 peptide methylation, AlphaScreen, 120 min | inhibition, % at 12.5 µM | O96028; in the data active = inhibition above about 50%
# AlphaScreen art: AlphaScreen assay artifact in NSD2 counter-screen. shares compounds with NSD2 inh. AlphaScreen artifact counterscreen, preloaded methylated H4 peptide. AC35, µM (highest dose often 10 µM), for inactives: at the top dose activity change, negative = signal loss. 9.4% of 1,500 active. AID 1053174; call rule not given here
# * marks the source's active call; other numbers are inactive results; i = inactive; · = no result given; [ ] = another dose, or the depositor's remark. Compounds with a hit are over-represented: about 1.5% of the library has one in this group of screens.
SMILES,miR-122 sensor,AF4-AF9 inh,RAD52 inh,CASP6 VEID inh,NSD2 inh,AlphaScreen art
Cc1cc(C)c(Nc2cc(S(=O)(=O)O)c(N)c3c2C(=O)c2ccccc2C3=O)c(C)c1,·,·,·,·,145*,6.2µM*
Cc1cc(C)nc(N2CCC(C(=O)N(C)CCc3ccccc3)CC2)n1,·,·,·,·,60*,-3%
CC=Cc1ccc2n(c1=O)C[C@@H]1[C@@H](CO)[C@H](C(=O)N[C@H](C)c3ccccc3)[C@H]2N1Cc1cccnc1 (mixture of isomers),2[16.7 µM],1,-11,-3,·,·
COc1ccc(S(=O)(=O)Nc2ccc3c(c2)C(=O)N([C@@H](C)CO)C[C@H](C)[C@H](CN(C)S(=O)(=O)c2cn(C)cn2)OCCCC[C@@H](C)O3)cc1,10[16.7 µM],-1,-2,-2,·,·
Cn1c(=O)c2c(nc(CN3CCC(C(N)=O)CC3)n2Cc2c(Cl)cccc2Cl)n(C)c1=O,-8,·,·,·,-7,·
Cc1cc(NC(=O)COC(=O)c2cccc(S(=O)(=O)N3CCOCC3)c2)no1,9,·,·,·,108*,-2%
Nn1cnnc1N/N=C/c1ccc(Cl)c([N+](=O)[O-])c1,·,-3,-7,17,116*,-3%
CC1CCN(C(=O)CN(Cc2ccc(Cl)cc2)S(C)(=O)=O)CC1,-2,0,-6,2,62*,-8%
COc1cccc(-c2ccc3c(c2)[C@H]2[C@H](CCN2C(=O)Cc2ccccc2)[C@@H](CO)N3)c1,5[16.7 µM],7,-13,-1,·,·
C/C(=N\NC(=O)CSc1nc2ccccc2o1)c1cccc(O)c1,-3,0,-15,3,-1,·
CC1=NOC(=O)/C1=C\c1ccc(-c2ccccc2Br)o1,·,-1,-14,15,69*,-12%
Nc1nc(O)c(Sc2ccccc2[N+](=O)[O-])c(=O)[nH]1,-1,8,5,8,54*,-6%
COc1ccccc1C#Cc1ccc2c(c1)[C@@H]1[C@@H](CCN1S(=O)(=O)c1cccc(C)c1)[C@H](CO)N2,·,6,7,-1,·,·
Cc1ccccc1Nc1nc(N)nc(CSc2nnc3sc4ccccc4n23)n1,33,·,·,·,66*,4%
CC(=O)Nc1ccc(NC2=C/C(=N/S(=O)(=O)c3cccs3)c3ccccc3C2=O)cc1,7,5,-4,99*,83*,-10%
O=C([C@H]1[C@H](CO)[C@H]2Cn3c(cccc3=O)[C@@H]1N2CC1CCCCC1)N1CCOCC1,·,-2,-2,1,·,·
O=C(NC1(O)C(=O)c2ccccc2C1=O)c1ccc(C(F)(F)F)cc1,8,-6,8,26,108*,0%
Cc1cc(C(=O)COc2cccc(-n3cnnn3)c2)c(C)n1-c1ccccc1,-6,·,·,·,56*,-1%
O=C(O)CCN1C(=O)/C(=C\c2cccc(OCC(=O)Nc3ccc(Cl)cc3)c2)SC1=S,-2,-23,-26,13,-2,·
CC(=O)c1ccc(NC(=S)Nc2cccc3cnccc23)cc1,3,-2,-4,0,81*,-8%
Cc1ccc(NC(=O)CN(C)CCOc2ccccc2)c([N+](=O)[O-])c1,0,3,-20,1,75*,-1%
O=C1CC(=O)Nc2cc(S(=O)(=O)Nc3ccc(Cl)c(C(F)(F)F)c3)ccc2N1,-4,-3,-4,3,52*,-1%
Cc1cc(NC(=S)NC(=O)C2CCCC2)ccc1Br,·,·,·,·,-4,·
CN1CCN(c2ccc(S(=O)(=O)N3CCOCC3)cc2NC(=O)COc2ccc(F)cc2Cl)CC1,·,5,0,-2,185*,-1%
COc1ccc(-n2ncc3c(NCCCn4ccnc4)ncnc32)cc1,-1,·,8,-4,121*,0%
SMILES,miR-122 sensor,AF4-AF9 inh,RAD52 inh,CASP6 VEID inh,NSD2 inh,AlphaScreen art
C[C@@H]1CCCCO[C@@H](CN(C)S(=O)(=O)c2ccc(Cl)cc2)[C@H](C)CN([C@@H](C)CO)C(=O)c2cc(NS(C)(=O)=O)ccc2O1,-3[16.7 µM],-2,-22,2,·,·
COC(=O)c1sc(NC(=O)COc2ccc(OC)cc2)nc1C,-7,·,·,·,-2,·
COc1ccc(-n2c(C)ccc2-c2ccccc2)cn1,·,3,-172,-1,58*,-2%
CCC(CO)Oc1cc(NCc2cccc(C)c2)c2ncn(C(C)C)c2c1 (configuration not stated),-8,-2,25,21,·,·
COc1ccc(N2CCOCC2)c(NC(=O)c2ccc3c(c2)OCO3)c1,-9,2,-6,-2,53*,-1%
Cc1noc(C)c1S(=O)(=O)Nc1ccc2c(c1)C(=O)N([C@@H](C)CO)C[C@H](C)[C@@H](CN(C)Cc1ccccc1)OCCCC[C@H](C)O2,12[16.7 µM],4,6,3,·,·
CCC1Cc2c(nc(N)c3c(N)nc(N4CCOCC4)c(C#N)c23)O1 (configuration not stated),-6,-1,-11,2,82*,-2%
